According to PubChem BioAssay (EPA / NIEHS):
“And” between values parts separate entries of the source, which are not always exact repeats. Equal values may be shown once. Where a structure was tested more than once in an assay, its records may differ in their call. The source made the active and inactive calls. Rule for the calls: active = hit-call score of the fitted dose curve at least 0.9, where 1 is the maximum; inactive = score below 0.9.

Tests used:
Conditions in all cases: mRNA level, 48 h; actives raise or lower the signal
[1] = read-out: JUN Transcription Factor, JUN (gene 3725); experiment: LTEA_HepaRG_JUN: Life Technologies and Expression Analysis (LTEA) Assay for JUN Transcription Factor using HepaRG (AID 2283513)
Procedure, shortened: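 Cells plated 48 h, medium switched to serum-free induction medium, then dosed 48 h (100 uM top, half-log dilutions, 0.5% DMSO). RNA isolated; JUN measured by qRT-PCR against three housekeeping genes; gain or loss fitted relative to DMSO.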

[2] = read-out: Lipase C (LIPC), LIPC (gene 3990); experiment: LTEA_HepaRG_LIPC: Life Technologies and Expression Analysis (LTEA) Assay for Lipase C (LIPC) using HepaRG (AID 2283514)
Procedure, shortened: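 Differentiated human HepaRG cells in serum-free induction medium were exposed in duplicate for 48 h to eight concentrations (top 100 uM, half-log steps, 0.5% DMSO). LIPC mRNA was quantified by TaqMan qRT-PCR, normalized to ACTB, GAPDH and POLR2A, with bidirectional fitting versus DMSO.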

[3] = read-out: Lipoprotein lipase (LPL), LPL (gene 4023); experiment: LTEA_HepaRG_LPL: Life Technologies and Expression Analysis (LTEA) Assay for Lipoprotein lipase (LPL) using HepaRG (AID 2283515)
Procedure, shortened: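 Differentiated human HepaRG cells in serum-free induction medium were exposed in duplicate for 48 h to eight half-log concentrations (top 100 uM) in 0.5% DMSO. LPL mRNA was quantified by TaqMan qRT-PCR, normalized to ACTB, GAPDH and POLR2A.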

[4] = read-out: MicroRNA 122 (MIR122), gene 406906; experiment: LTEA_HepaRG_MIR122: Life Technologies and Expression Analysis (LTEA) Assay for MicroRNA 122 (MIR122) using HepaRG (AID 2283516); note: the transcript read is the microRNA miR-122
Procedure, shortened: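 HepaRG plated 48 h, switched to serum-free induction medium, then treated in duplicate for 48 h (100 uM top, half-log steps, 0.5% DMSO vehicle). RNA isolated, qRT-PCR performed, concentration-response fitted both directions relative to DMSO.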

[5] = read-out: matrix metalloproteinase-10 (MMP10), MMP10 (gene 4319); experiment: LTEA_HepaRG_MMP10: Life Technologies and Expression Analysis (LTEA) Assay for matrix metalloproteinase-10 (MMP10) using HepaRG (AID 2283517)
Procedure, shortened: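 HepaRG, collagen I, ~100,000 cells/well; serum-free induction medium; 48 h exposure, duplicate, 8-pt half-log to 100 uM, 0.5% DMSO. Readout: TaqMan qRT-PCR, normalized to ACTB/GAPDH/POLR2A; bidirectional fit vs DMSO.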

[6] = read-out: MYC, MYC (gene 4609); experiment: LTEA_HepaRG_MYC: Life Technologies and Expression Analysis (LTEA) Assay for MYC using HepaRG (AID 2283518)
Procedure, shortened: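 HepaRG, ~100,000 cells/well, collagen I; 48 h plating; serum-free induction medium; 48 h dosing, duplicate, 100 uM top, half-log, 0.5% DMSO; total RNA → qRT-PCR MYC; gain/loss fit vs DMSO.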

[7] = read-out: matrix metalloproteinase-3 (MMP3), MMP3 (gene 4314); experiment: LTEA_HepaRG_MMP3: Life Technologies and Expression Analysis (LTEA) Assay for matrix metalloproteinase-3 (MMP3) using HepaRG (AID 2283519)
Procedure, shortened: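 Differentiated human HepaRG cells, plated 48 h on collagen I, were exposed in duplicate for 48 h in serum-free induction medium to eight half-log concentrations up to 100 uM in 0.5% DMSO. MMP3 mRNA was quantified by TaqMan qRT-PCR, normalised to ACTB, GAPDH and POLR2A.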

[8] = read-out: Paternally Expressed 10 (PEG10), PEG10 (gene 23089); experiment: LTEA_HepaRG_PEG10: Life Technologies and Expression Analysis (LTEA) Assay for Paternally Expressed 10 (PEG10) using HepaRG (AID 2283520)
Procedure, shortened: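 HepaRG, 48 h post-plating → serum-free induction medium → 48 h chemical exposure (duplicate, 8-pt, max 100 uM, half-log, 0.5% DMSO) → lysis in RLT → TaqMan qRT-PCR for PEG10, ACTB/GAPDH/POLR2A normalisation.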

[9] = read-out: Nuclear factor NF-kappa-B p105 subunit (Homo sapiens) (UniProt P19838); experiment: LTEA_HepaRG_NFKB1: Life Technologies and Expression Analysis (LTEA) Assay for Nuclear Factor Kappa B Subunit 1 (NFKB1) using HepaRG (AID 2283521);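 note: TaqMan qRT-PCR transcript normalised to ACTB GAPDH and POLR2A housekeeping genes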
Procedure, shortened: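 HepaRG, 48 h exposure; 8-pt half-log series from 100 uM in 0.5% DMSO; duplicates. Readout: NFKB1 mRNA by qRT-PCR (Fluidigm arrays), housekeeping-normalized. Gain/loss fit vs DMSO baseline.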

[10] = read-out: Protein phosphatase 2A (PPP2R4), PTPA (gene 5524); experiment: LTEA_HepaRG_PPP2R4: Life Technologies and Expression Analysis (LTEA) Assay for Protein phosphatase 2A (PPP2R4) using HepaRG (AID 2283522)
Procedure, shortened: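 Readout is PPP2R4 transcript level by microfluidic qRT-PCR after 48 h chemical treatment of human HepaRG liver cells. Concentrations spanned 100 uM downward in half-log steps; gain or loss of signal was fitted relative to DMSO.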

[11] = read-out: solute carrier (SLC22A1), SLC22A1 (gene 6580); experiment: LTEA_HepaRG_SLC22A1: Life Technologies and Expression Analysis (LTEA) Assay for solute carrier (SLC22A1) using HepaRG (AID 2283524)
Procedure, shortened: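 Human HepaRG cells were plated 48 h, switched to serum-free induction medium, then exposed in duplicate for 48 h to 8-point half-log series from 100 uM in 0.5% DMSO. SLC22A1 mRNA measured by qRT-PCR, normalized to ACTB/GAPDH/POLR2A, fitted bidirectionally versus DMSO.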

[12] = read-out: Pyruvate Dehydrogenase Kinase 4 (PDK4), PDK4 (gene 5166); experiment: LTEA_HepaRG_PDK4: Life Technologies and Expression Analysis (LTEA) Assay for Pyruvate Dehydrogenase Kinase 4 (PDK4) using HepaRG (AID 2283525)
Procedure, shortened: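 Differentiated human HepaRG cells, pre-cultured 48 h, were exposed in duplicate for 48 h in serum-free induction medium to eight half-log concentrations up to 100 uM in 0.5% DMSO. PDK4 mRNA was quantified by qRT-PCR, normalized to ACTB, GAPDH and POLR2A, bidirectional fitting versus DMSO.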

[13] = read-out: NAD(P)H dehydrogenase [quinone] 1 (NQO1), NQO1 (gene 1728); experiment: LTEA_HepaRG_NQO1: Life Technologies and Expression Analysis (LTEA) Assay for NAD(P)H dehydrogenase [quinone] 1 (NQO1) using HepaRG (AID 2283526)
Procedure, shortened: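 HepaRG, 48 h post-plating → serum-free induction medium → test chemical 48 h (duplicate, 100 uM top, half-log x8, 0.5% DMSO) → RNA isolation → qRT-PCR, ACTB/GAPDH/POLR2A normalization; bidirectional curve fit vs DMSO baseline.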

[14] = read-out: Nuclear factor erythroid 2-related factor 2 (Homo sapiens) (UniProt Q16236); experiment: LTEA_HepaRG_NFE2L2: Life Technologies and Expression Analysis (LTEA) Assay for Nuclear factor erythroid 2-related factor 2 (NFE2L2) Transcription Factor using HepaRG (AID 2283527)
Procedure, shortened: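 Differentiated human HepaRG cells in serum-free induction medium were exposed for 48 h to eight concentrations (top 100 uM, half-log dilutions, 0.5% DMSO), in duplicate. NFE2L2 mRNA was quantified by TaqMan qRT-PCR, normalized to ACTB, GAPDH and POLR2A, with bidirectional fitting versus DMSO.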

[15] = read-out: succinate dehydrogenase complex iron sulfur subunit B (SDHB), SDHB (gene 6390); experiment: LTEA_HepaRG_SDHB: Life Technologies and Expression Analysis (LTEA) Assay for succinate dehydrogenase complex iron sulfur subunit B (SDHB) using HepaRG (AID 2283528)
Procedure, shortened: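 Readout is SDHB transcript level by qRT-PCR, normalised to three housekeeping genes and fitted bidirectionally against 0.5% DMSO vehicle. Human HepaRG cells were treated for 48 h at up to 100 uM.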

[16] = read-out: solute carrier (SLCO1B1), SLCO1B1 (gene 10599); experiment: LTEA_HepaRG_SLCO1B1: Life Technologies and Expression Analysis (LTEA) Assay for solute carrier (SLCO1B1) using HepaRG (AID 2283530)
Procedure, shortened: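 HepaRG, serum-free induction medium, 48 h dosing, 8-pt half-log from 100 uM, 0.5% DMSO vehicle, duplicates. Readout: SLCO1B1 mRNA, qRT-PCR, ACTB/GAPDH/POLR2A normalization; up or down fit vs DMSO.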

[17] = read-out: sulfotransferase 2A1 (SULT2A1), SULT2A1 (gene 6822); experiment: LTEA_HepaRG_SULT2A1: Life Technologies and Expression Analysis (LTEA) Assay for sulfotransferase 2A1 (SULT2A1) using HepaRG (AID 2283531)
Procedure, shortened: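 Transcript levels of SULT2A1, quantified by qRT-PCR and normalized to three housekeeping genes, serve as the readout. Human HepaRG cultures receive test chemicals for 48 h at up to 100 uM in half-log steps, with 0.5% DMSO vehicle.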

[18] = read-out: Transforming Growth Factor (TGFA), TGFA (gene 7039); experiment: LTEA_HepaRG_TGFA: Life Technologies and Expression Analysis (LTEA) Assay for Transforming Growth Factor (TGFA) using HepaRG (AID 2283532)
Procedure, shortened: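 Differentiated human HepaRG cells, plated 48 h then switched to serum-free induction medium, were exposed in duplicate for 48 h to 8-point half-log series from 100 uM in 0.5% DMSO. TGFA mRNA measured by qRT-PCR, normalized to ACTB/GAPDH/POLR2A, bidirectional fit versus DMSO.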

[19] = read-out: Phosphatase and tensin (PTEN), PTEN (gene 5728); experiment: LTEA_HepaRG_PTEN: Life Technologies and Expression Analysis (LTEA) Assay for Phosphatase and tensin (PTEN) using HepaRG (AID 2283523)
Procedure, shortened: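 Differentiated human HepaRG cells, plated 48 h then switched to serum-free induction medium, were exposed in duplicate for 48 h to eight half-log concentrations up to 100 uM in 0.5% DMSO. PTEN mRNA measured by TaqMan qRT-PCR, normalized to ACTB/GAPDH/POLR2A, bidirectional fit versus DMSO.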

Measured: AC50

Sequence of Nuclear factor erythroid 2-related factor 2 (Homo sapiens) (Q16236 whole entry, looked up): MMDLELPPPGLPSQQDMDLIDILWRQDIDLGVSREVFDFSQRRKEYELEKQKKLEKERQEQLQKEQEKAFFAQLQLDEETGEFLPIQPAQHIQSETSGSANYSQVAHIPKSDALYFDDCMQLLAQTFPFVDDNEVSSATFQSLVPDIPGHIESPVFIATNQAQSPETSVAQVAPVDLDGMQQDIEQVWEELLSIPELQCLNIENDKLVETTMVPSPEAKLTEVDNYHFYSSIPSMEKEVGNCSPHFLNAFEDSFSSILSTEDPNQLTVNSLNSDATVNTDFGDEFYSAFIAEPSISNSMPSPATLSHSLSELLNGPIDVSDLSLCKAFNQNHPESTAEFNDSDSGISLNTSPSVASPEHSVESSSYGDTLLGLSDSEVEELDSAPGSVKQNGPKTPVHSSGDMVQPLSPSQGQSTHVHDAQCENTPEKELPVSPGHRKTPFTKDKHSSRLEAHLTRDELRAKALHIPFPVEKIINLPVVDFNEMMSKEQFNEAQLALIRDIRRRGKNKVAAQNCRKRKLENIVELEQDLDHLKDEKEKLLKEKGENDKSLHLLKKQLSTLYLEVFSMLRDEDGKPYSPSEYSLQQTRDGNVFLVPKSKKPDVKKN
Sequence of Nuclear factor NF-kappa-B p105 subunit (Homo sapiens) (P19838 whole entry, looked up): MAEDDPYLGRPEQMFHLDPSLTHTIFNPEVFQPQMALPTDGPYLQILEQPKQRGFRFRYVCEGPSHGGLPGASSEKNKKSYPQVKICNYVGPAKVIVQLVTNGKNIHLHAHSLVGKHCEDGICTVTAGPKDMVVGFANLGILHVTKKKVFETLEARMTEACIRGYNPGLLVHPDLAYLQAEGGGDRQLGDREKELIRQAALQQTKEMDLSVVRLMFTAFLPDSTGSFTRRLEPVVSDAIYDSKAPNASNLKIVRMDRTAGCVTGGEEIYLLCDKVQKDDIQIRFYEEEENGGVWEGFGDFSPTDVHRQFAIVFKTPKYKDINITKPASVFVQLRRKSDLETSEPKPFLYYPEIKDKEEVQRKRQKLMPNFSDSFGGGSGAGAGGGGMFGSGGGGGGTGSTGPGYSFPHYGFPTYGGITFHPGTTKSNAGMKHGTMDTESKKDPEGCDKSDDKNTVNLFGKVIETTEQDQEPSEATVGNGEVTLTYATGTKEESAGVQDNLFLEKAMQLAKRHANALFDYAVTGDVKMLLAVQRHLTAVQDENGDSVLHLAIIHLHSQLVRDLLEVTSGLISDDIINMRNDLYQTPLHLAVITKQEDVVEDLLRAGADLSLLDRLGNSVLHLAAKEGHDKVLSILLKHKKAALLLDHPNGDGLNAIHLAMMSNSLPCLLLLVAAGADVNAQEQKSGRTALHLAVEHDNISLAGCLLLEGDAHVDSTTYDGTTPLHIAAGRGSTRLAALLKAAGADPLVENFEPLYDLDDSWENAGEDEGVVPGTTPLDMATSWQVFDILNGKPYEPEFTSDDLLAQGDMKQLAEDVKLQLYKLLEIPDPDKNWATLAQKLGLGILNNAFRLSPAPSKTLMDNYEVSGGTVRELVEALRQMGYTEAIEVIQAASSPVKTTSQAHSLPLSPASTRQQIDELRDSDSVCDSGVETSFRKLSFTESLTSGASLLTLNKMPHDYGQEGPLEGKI

C=CCC1=C(C)[C@@H](OC(=O)[C@@H]2[C@@H](C=C(C)C)C2(C)C)CC1=O
active: [2] 81.5 µM | [8] 22.6 µM | [11] 50 µM
not listed: [19]
inactive: all other assays above

C=CCC1=C(C)C(OC(=O)C2C(C=C(C)C)C2(C)C)CC1=O (stereo unspecified)
inactive: [1] | [2] | [3] | [4] | [5] | [6] | [7] | [9] | [10] | [19] | [12] | [13] | [14] | [15] | [16] | [17] | [18]
active: [2] 84 µM | [4] 90.8 µM and 22.5 µM | [8] 68.4 µM and 79.7 µM and 28.2 µM | [11] 86.3 µM and 83.2 µM and 50 µM | [12] 50 µM | [15] 69.1 µM | [16] 87.3 µM and 50 µM | [17] 86.7 µM

CN(C)C(=S)SSC(=S)N(C)C
inactive: all assays above

CCOC(=O)CC(SP(=S)(OC)OC)C(=O)OCC (stereo unspecified)
not listed: [19]
inactive: all other assays above

CCCN(CCC)c1c([N+](=O)[O-])cc(S(N)(=O)=O)cc1[N+](=O)[O-]
inactive: [2] | [3] | [4] | [5] | [6] | [7] | [9] | [10] | [11] | [13] | [14] | [16] | [18]
active: [1] 94.2 µM and 79.3 µM and 74.8 µM | [3] 50 µM | [4] 95.7 µM | [5] 74.1 µM | [6] 86.2 µM | [7] 83.6 µM | [8] 96.3 µM and 41 µM and 7.55 µM | [10] 72 µM | [11] 57 µM | [12] 92.7 µM and 50 µM and 83.9 µM | [14] 79.3 µM and 79.5 µM | [15] 96.3 µM and 50 µM and 84.4 µM | [17] 92.1 µM and 76.9 µM and 81 µM
